Measured values from PubChem BioAssay (NCI).
The panel holds about 79,000 compounds, 15% with a hit somewhere; the sample as a whole holds those more often. The source made the active and inactive calls. Cut-off read from the data, not from the text of the source: active = growth inhibition above about 70%; inactive = the rest.

Columns and labels:
[1] = NCI Yeast Anticancer Drug Screen. Data for the rad50 strain (AID 155);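 note: 0% = growth of vehicle-only cultures of the same strain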; details: S. cerevisiae rad50 strain growth inhibition, stronger effect = higher value
How it was run: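 Compounds were tested on a yeast strain with an engineered DNA damage repair alteration; the reported value is growth inhibition normalised to vehicle treatment.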

[2] = NCI Yeast Anticancer Drug Screen. Data for the mec2-1 strain (AID 157); details: S. cerevisiae mec2-1 strain, stronger effect = higher value
How it was run: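 Using mec2-1 yeast: add compound, measure growth, express inhibition versus vehicle-treated cultures.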

[3] = NCI Yeast Anticancer Drug Screen. Data for the sgs1 mgt1 strain (AID 161);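 note: 0% = growth of cultures given vehicle only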; details: S. cerevisiae sgs1 mgt1 strain, stronger effect = higher value
How it was run: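 Percent growth inhibition was derived by comparing compound-exposed mutant yeast with vehicle-exposed cultures. The strain carries alterations in DNA damage repair.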

[4] = NCI Yeast Anticancer Drug Screen. Data for the cln2 rad14 strain (AID 165);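 note: 0% = growth equal to vehicle treated cultures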; details: S. cerevisiae cln2 rad14 strain, stronger effect = higher value
How it was run: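 Yeast strain cln2 rad14, bearing defects in cell cycle control and DNA repair, serves as the test system; values reflect growth inhibition compared with vehicle.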

[5] = NCI Yeast Anticancer Drug Screen. Data for the bub3 strain (AID 167); details: S. cerevisiae bub3 mutant strain, stronger effect = higher value
How it was run: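 Growth of a checkpoint-deficient yeast mutant is measured after compound exposure. Values represent inhibition relative to vehicle.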

[6] = NCI Yeast Anticancer Drug Screen. Data for the mlh1 rad18 strain (AID 175); details: S. cerevisiae mlh1 rad18 strain growth inhibition, stronger effect = higher value
How it was run: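 Steps: expose repair-defective yeast to compound; measure growth; express inhibition against vehicle-treated controls.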

[7] = at 5.0 µM (retest, dose inferred, filed as 0.5)
[8] = at 50.0 µM (retest, dose inferred, filed as 5.0)

Measured: growth inhibition

Nc1ccc2c(c1)Cc1c(Cl)cccc1-2
active: [1]; [8] 95% | [1]; at 50.0 µM 96% | [2]; [8] 96% | [3]; [8] 90% | [3]; at 50.0 µM 89.4% | [4]; [8] 92% | [4]; at 50.0 µM 80.2% | [5]; [8] 94% | [5]; at 50.0 µM 94.3% | [6]; [8] 95% | [6]; at 50.0 µM 95.2%
inactive: [1]; [7] 1% | [2]; [7] 3% | [2]; at 50.0 µM 54.4% | [3]; [7] 3% | [4]; [7] -12% | [5]; [7] -3% | [6]; [7] -1%

CCC1C(c2cccc(OC)c2O)c2cc3c(cc2OC1N1CCCC1)OCO3 (centres undefined)
inactive: [1]; [7] 21% | [1]; [8] 43% | [1]; at 50.0 µM -66.2% | [2]; [7] 22% | [2]; [8] 19% | [2]; at 50.0 µM -19.7% | [3]; [7] 26% | [3]; [8] 25% | [3]; at 50.0 µM -52.7% | [4]; [7] 31% | [4]; [8] 45% | [4]; at 50.0 µM -28.6% | [5]; [7] 17% | [5]; [8] 26% | [5]; at 50.0 µM -5.3% | [6]; [7] 22% | [6]; [8] 63% | [6]; at 50.0 µM -29.7%

O=C/C(Br)=C\c1ccccc1
inactive: [1]; [7] 36% | [1]; at 50.0 µM 55.2% | [2]; [7] 20% | [3]; [7] 25% | [3]; at 50.0 µM 49.5% | [4]; [7] 12% | [5]; [7] 26% | [5]; at 50.0 µM 48.4% | [6]; [7] 16% | [6]; at 50.0 µM 7.45%
active: [1]; [8] 99% | [2]; [8] 99% | [2]; at 50.0 µM 99.2% | [3]; [8] 99% | [4]; [8] 99% | [4]; at 50.0 µM 98.4% | [5]; [8] 99% | [6]; [8] 99%

CC1(C)[C@H]2CC[C@]1(C)[C@H](OC(=O)NNC(=O)O[C@@H]1C[C@@H]3CC[C@@]1(C)C3(C)C)C2
inactive: [1]; [7] 33% | [1]; at 50.0 µM 11.3% | [2]; [7] 37% | [2]; [8] 59% | [2]; at 50.0 µM 22.4% | [3]; [7] 26% | [3]; [8] 35% | [3]; at 50.0 µM 53% | [4]; [7] 30% | [4]; [8] 38% | [4]; at 50.0 µM 47.4% | [5]; [7] 35% | [5]; [8] 51% | [5]; at 50.0 µM 67.2% | [6]; [7] 38% | [6]; [8] 68% | [6]; at 50.0 µM -16%
active: [1]; [8] 74%

SCCCCCCCCCCS
active: [1]; [8] 98% | [1]; at 50.0 µM 98.9% | [2]; [8] 99% | [2]; at 50.0 µM 99.4% | [3]; [8] 89% | [3]; at 50.0 µM 99% | [4]; [8] 94% | [4]; at 50.0 µM 87.3% | [5]; [8] 99% | [5]; at 50.0 µM 97.5% | [6]; [8] 96% | [6]; at 50.0 µM 99.1%
inactive: [1]; [7] 0% | [2]; [7] 0% | [3]; [7] 1% | [4]; [7] 4% | [5]; [7] 2% | [6]; [7] -1%

NC(N)=N/N=C(\c1ccc(F)cc1)c1ccc(C(F)(F)F)cc1
active: [1]; [8] 99% | [1]; at 50.0 µM 72.6% | [2]; [8] 96% | [3]; [8] 99% | [3]; at 50.0 µM 80.5% | [4]; [8] 93% | [5]; [8] 99% | [5]; at 50.0 µM 83.7% | [6]; [8] 99% | [6]; at 50.0 µM 85.8%
inactive: [1]; [7] 5% | [2]; [7] -3% | [2]; at 50.0 µM 30.2% | [3]; [7] -2% | [4]; [7] -4% | [4]; at 50.0 µM -12.7% | [5]; [7] -1% | [6]; [7] 0%

O=c1[nH]c(C(F)(F)F)c(F)c(=O)[nH]1
active: [2]; at 50.0 µM 93.5% | [3]; at 50.0 µM 86.7% | [4]; at 50.0 µM 94.1% | [6]; at 50.0 µM 95%
inactive: [1]; [7] 0% | [1]; [8] -2% | [1]; at 50.0 µM 69.3% | [2]; [7] 3% | [2]; [8] 1% | [3]; [7] 2% | [3]; [8] 27% | [4]; [7] 3% | [4]; [8] 5% | [5]; [7] -2% | [5]; [8] -5% | [5]; at 50.0 µM 63.1% | [6]; [7] -2% | [6]; [8] -3%

O=C(O)Cc1cc(I)c(Oc2ccc(O)c(I)c2)c(I)c1
inactive: [1]; [7] -6% | [2]; [7] 0% | [3]; [7] 7% | [4]; [7] 29% | [5]; [7] 22% | [6]; [7] 20%
active: [1]; [8] 92% | [1]; at 50.0 µM 89.8% | [2]; [8] 98% | [2]; at 50.0 µM 92.2% | [3]; [8] 93% | [3]; at 50.0 µM 91% | [4]; [8] 97% | [4]; at 50.0 µM 89.3% | [5]; [8] 98% | [5]; at 50.0 µM 91.7% | [6]; [8] 97% | [6]; at 50.0 µM 89.7%

c1ccc(CN2CCC3(CC2)SSC2(CCN(Cc4ccccc4)CC2)S3)cc1
inactive: [1]; [7] 3% | [1]; [8] 16% | [1]; at 50.0 µM 53.7% | [2]; [7] 2% | [2]; [8] 23% | [2]; at 50.0 µM 23.4% | [3]; [7] 22% | [3]; [8] 67% | [3]; at 50.0 µM 61.2% | [4]; [7] 4% | [4]; [8] 8% | [4]; at 50.0 µM 68.3% | [5]; [7] 5% | [5]; [8] 43% | [5]; at 50.0 µM 27.1% | [6]; [7] 6% | [6]; [8] 32% | [6]; at 50.0 µM 52%

CN(C)CC(C)(C)C(/C=C/c1ccccc1)=N\Nc1ccccc1
inactive: [1]; [7] 3% | [1]; [8] 61% | [2]; [7] 0% | [2]; [8] 68% | [3]; [7] 12% | [4]; [7] 6% | [4]; [8] 47% | [5]; [7] 1% | [6]; [7] 2%
active: [1]; at 50.0 µM 98.1% | [2]; at 50.0 µM 90.2% | [3]; [8] 72% | [3]; at 50.0 µM 97.8% | [4]; at 50.0 µM 97.3% | [5]; [8] 91% | [5]; at 50.0 µM 98.6% | [6]; [8] 76% | [6]; at 50.0 µM 98.3%

O=C(O)COc1c(Cl)c(Cl)c(Cl)c(Cl)c1Cl.[Cu+2]
inactive: [1]; [7] 28% | [2]; [7] 20% | [3]; [7] 42% | [4]; [7] 7% | [5]; [7] 9% | [6]; [7] 22%
active: [1]; [8] 98% | [1]; at 50.0 µM 88% | [2]; [8] 99% | [2]; at 50.0 µM 93.7% | [3]; [8] 99% | [3]; at 50.0 µM 92.7% | [4]; [8] 99% | [4]; at 50.0 µM 86% | [5]; [8] 99% | [5]; at 50.0 µM 89.2% | [6]; [8] 99% | [6]; at 50.0 µM 86.3%

C=C(CN(C)C)C(=O)c1ccccc1[N+](=O)[O-]
active: [1]; [8] 92% | [2]; [8] 96% | [3]; [8] 91% | [3]; at 50.0 µM 74.2% | [4]; [7] 99% | [4]; [8] 91% | [5]; [8] 92% | [5]; at 50.0 µM 71.7% | [6]; [8] 92%
inactive: [1]; [7] 1% | [1]; at 50.0 µM 8.5% | [2]; [7] 10% | [2]; at 50.0 µM 51.4% | [3]; [7] 6% | [4]; at 50.0 µM -25.4% | [5]; [7] 1% | [6]; [7] 8% | [6]; at 50.0 µM 66.8%

CNCCCNc1c2cc(OC)ccc2nc2cccc([N+](=O)[O-])c12
active: [1]; [8] 96% | [1]; at 50.0 µM 82.8% | [2]; [8] 97% | [2]; at 50.0 µM 88.2% | [3]; [8] 94% | [3]; at 50.0 µM 78.3% | [4]; [8] 98% | [4]; at 50.0 µM 85.3% | [6]; [8] 97% | [6]; at 50.0 µM 78.6%
inactive: [1]; [7] 9% | [2]; [7] -10% | [3]; [7] 49% | [4]; [7] 41% | [5]; [7] -31% | [5]; [8] 52% | [5]; at 50.0 µM 55.5% | [6]; [7] 41%
